Bioassay records (PubChem)
miR-122 inh = miR-122 sensor activation; 340,000 tested, 0.14% active; Huh7 psiCHECK-miR122 Renilla luciferase sensor, 48 h; AID 623901; activation, % at 12.5 µM;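 active = mean activation of 30% or more, with every replicate also reaching 30%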;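 note: higher luciferase signal means stronger suppression of miR-122 activity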
Of the large screens only hits and unclear results are named; the others gave an inactive call. Shown is part of a subset that was picked to be rich in hits.

COCC(=O)NC[C@H]1[C@H](c2ccccc2)[C@@H](CO)N1C(=O)c1ccccc1	none
O=C(c1cccnc1)N1C[C@H]2[C@@H](c3ccccc31)[C@H](CO)N2C(=O)Nc1ccccc1Cl	miR-122 inh 40.0
C[C@@H]1CN([C@@H](C)CO)S(=O)(=O)c2ccc(-c3ccccc3F)cc2O[C@@H]1CN(C)Cc1cccnc1	miR-122 inh 49
CCOc1ccc(-c2cccc(NS(=O)(=O)c3cc([N+](=O)[O-])ccc3C)c2)nn1	none
Cc1ccc(S(=O)(=O)N(C)C[C@H]2Oc3ccc(NC(=O)Nc4ccc(C(F)(F)F)cc4)cc3C(=O)N([C@H](C)CO)C[C@H]2C)cc1	none
C[C@H](CO)N1C[C@H](C)[C@H](CN(C)C(=O)NC2CCCCC2)Oc2ncc(-c3ccccc3F)cc2C1=O	none
Cc1cc(F)ccc1C(O)c1ncc(-c2ccccc2F)[nH]1 (stereo not drawn)	none
CCNC(=O)C[C@H]1CC[C@H]2[C@@H](COc3ccc(NC(=O)c4ccccc4)cc3C(=O)N2C)O1	miR-122 inh 50.0
COc1ccccc1C#Cc1ccc2c(c1)O[C@H](CN(C)Cc1cncnc1)[C@H](C)CN([C@@H](C)CO)S2(=O)=O	none
CO[C@@H]1CN(C)C(=O)c2cc(NC(=O)Nc3ccccc3)ccc2OC[C@@H](C)NC[C@@H]1C	none
CCC(=O)N1[C@H](CO)[C@H](c2ccccc2)[C@@H]1CN(CC)C(=O)c1cccc(F)c1	none
C[C@H](CO)N1C[C@H](C)[C@H](CN(C)CC2CCOCC2)Oc2ncc(-c3ccc(F)cc3)cc2C1=O	none
C/C=C/c1ccc2c(c1)O[C@H](CN(C)S(C)(=O)=O)[C@@H](C)CN([C@@H](C)CO)S2(=O)=O	none
C[C@@H]1CN([C@H](C)CO)C(=O)c2cc(/C=C/c3ccccc3)cnc2O[C@H]1CN(C)S(=O)(=O)c1ccccc1F	none
N#CC1=C(N)Oc2c(ccc3cccnc23)C1c1ccccc1 (stereo not drawn)	miR-122 inh 64.0
CC(C)CC#Cc1cnc2c(c1)C(=O)N([C@H](C)CO)C[C@H](C)[C@H](CN(C)C(=O)Nc1cc(F)ccc1F)O2	none
Cc1ccc(Nc2nc(C(=O)NCc3ccco3)cs2)cc1	none
Cc1oc(-c2ccc(Cl)cc2)nc1CN1CCCC(C(=O)NCc2ccco2)C1 (stereo not drawn)	miR-122 inh 39.4
O=C(Cn1c(=O)c2ccccc2n(CC(=O)N2CCCCC2)c1=O)N1CCCCC1	miR-122 inh 60
C[C@H](CO)N1C[C@H](C)[C@@H](CN(C)Cc2ccc(C(F)(F)F)cc2)Oc2c(NC(=O)C3CC3)cccc2C1=O	none
C[C@@H]1CN([C@@H](C)CO)C(=O)c2cc(-c3cccc(C#N)c3)cnc2O[C@@H]1CN(C)C(=O)C1CCCCC1	none
COc1ccc(CN(C)C[C@@H]2OCCCC[C@H](C)Oc3ccc(NC(=O)Nc4ccc(C(F)(F)F)cc4)cc3C(=O)N([C@H](C)CO)C[C@@H]2C)cc1	miR-122 inh 31
COCC(=O)N(C)C[C@H]1Oc2cc(-c3ccccc3)ccc2S(=O)(=O)N([C@H](C)CO)C[C@H]1C	none
O=S(=O)(NCC1CCCO1)c1ccc(Cl)c(C(F)(F)F)c1 (stereo not drawn)	none
CC(=O)N1CC(C)Sc2ccc(S(=O)(=O)NCc3ccc(F)cc3)cc21 (stereo not drawn)	none
COc1ccc(CN(C)C[C@@H]2OCCCC[C@@H](C)Oc3ccc(NC(=O)c4ccccc4)cc3C(=O)N([C@H](C)CO)C[C@@H]2C)cc1	none
CCCN(C)C[C@@H]1Oc2cc(-c3ccc(OC)cc3)ccc2S(=O)(=O)N([C@H](C)CO)C[C@@H]1C	none
C[C@@H]1CN([C@@H](C)CO)S(=O)(=O)c2ccc(C#Cc3ccccc3)cc2O[C@H]1CN(C)S(=O)(=O)c1ccccc1F	none
C[C@@H]1CN([C@@H](C)CO)C(=O)c2cc(-c3cccc(F)c3)cnc2O[C@@H]1CN(C)C(=O)Nc1ccccc1F	none
C[C@@H]1CN([C@@H](C)CO)S(=O)(=O)c2ccc(-c3cncnc3)cc2O[C@@H]1CN(C)C(=O)Cc1ccncc1	none
C[C@@H]1CN([C@H](C)CO)S(=O)(=O)c2ccc(-c3ccccc3)cc2O[C@H]1CN(C)C(=O)C1CCCCC1	none
COc1cccc(C(=O)Nc2cc([N+](=O)[O-])ccc2N2CCN(C)CC2)c1	none
C[C@H](O)C#Cc1cnc2c(c1)C(=O)N([C@@H](C)CO)C[C@H](C)[C@H](CN(C)Cc1cncnc1)O2	none
COCC(=O)N(C)C[C@@H]1Oc2cc(-c3ccccc3)ccc2S(=O)(=O)N([C@H](C)CO)C[C@@H]1C	none
C[C@@H]1CN([C@@H](C)CO)S(=O)(=O)c2ccc(C#CC(C)(C)O)cc2O[C@H]1CN(C)CC1CC1	none
COc1cccc(-c2cnc3c(c2)C(=O)N([C@H](C)CO)C[C@@H](C)[C@H](CN(C)C(=O)CC2CC2)O3)c1	none
CCCNC(=O)N(C)C[C@H]1Oc2ncc(C#C[C@H](C)O)cc2C(=O)N([C@@H](C)CO)C[C@H]1C	none
COCC(=O)N(C)C[C@H]1Oc2cc(-c3cccc(F)c3)ccc2S(=O)(=O)N([C@@H](C)CO)C[C@H]1C	none
C[C@@H]1CN([C@H](C)CO)C(=O)c2cccc(NS(C)(=O)=O)c2O[C@@H]1CN(C)Cc1ccc(C(F)(F)F)cc1	none
Cc1ccc(S(=O)(=O)N(C)C[C@@H]2Oc3cc(-c4cccc(F)c4)ccc3S(=O)(=O)N([C@@H](C)CO)C[C@@H]2C)cc1	none
CCc1c(C(=O)NCc2ccccc2Cl)[nH]c(C)c1C(C)=O	none
C[n+]1c2cc(N)ccc2cc2ccc(N)cc21	miR-122 inh 76.0
Cc1c(C(=O)N2CCCCC2)c(S(=O)(=O)Nc2cccc(Br)c2)c(C)n1C	none
CC(=O)Nc1ccc(NS(=O)(=O)c2ccc3ccccc3c2)cc1	none
C[C@H]1CN([C@@H](C)CO)S(=O)(=O)c2ccc(C#Cc3cccc(F)c3)cc2O[C@@H]1CN(C)C(=O)CN1CCOCC1	none
Cc1ccc(-c2ccc3c(c2)O[C@H](CN(C)C(=O)CC2CC2)[C@H](C)CN([C@H](C)CO)S3(=O)=O)cc1	miR-122 inh 40.1
COc1cccc(C(=O)N2C[C@H]3[C@@H](c4ccccc42)[C@@H](CO)N3C(=O)c2ccc(F)cc2)c1	none
COc1ccc(NC(=O)N(C)C[C@H]2Oc3ncc(C4=CCCC4)cc3C(=O)N([C@H](C)CO)C[C@@H]2C)cc1	none
C[C@H](CO)N1C[C@H](C)[C@@H](CN(C)Cc2ccccn2)Oc2cc(-c3cccnc3)ccc2S1(=O)=O	none
COc1cccc(C#Cc2ccc3c(c2)O[C@@H](CN(C)C(C)=O)[C@H](C)CN([C@@H](C)CO)S3(=O)=O)c1	none
C[C@H]1CN([C@@H](C)CO)C(=O)Cc2cc(N(C)C)ccc2O[C@@H]1CN(C)Cc1ccc(C(=O)Nc2ccccc2N)cc1	none
CCc1nnc(SCC(=O)Nc2ccc(N3CCOCC3)cc2)o1	miR-122 inh 32
C[C@@H]1CCCCO[C@@H](CN(C)Cc2ccc3c(c2)OCO3)[C@H](C)CN([C@H](C)CO)C(=O)c2cc(NC(=O)Nc3ccc(C(F)(F)F)cc3)ccc2O1	miR-122 inh 34.0
CC(C)(C)NS(=O)(=O)c1ccc(OCC(=O)Nc2ccc3c(c2)OCCO3)cc1	none
CCC(=O)N1[C@H](CO)[C@H](c2ccccc2)[C@@H]1CN(CC)C(=O)c1ccccc1	miR-122 inh 36
CO[C@@H]1CN(C)C(=O)c2cc(NS(=O)(=O)c3ccccc3)ccc2OC[C@@H](C)N(C)C[C@H]1C	none
CCn1nc(C)cc1-c1nnc(Sc2ncc([N+](=O)[O-])s2)n1C	miR-122 inh 45
Nc1nonc1C(=O)N1CCCC1	none
C[C@@H]1CN([C@H](C)CO)C(=O)c2cc(-c3ccncc3)cnc2O[C@@H]1CN(C)C(=O)C1CCOCC1	none
